Laboratory results taken from the supplement of paper PMC7411054.

Columns and labels:
Details in all cases: treatment time: 24 h
A549-GM130-SQSTM1 [1] = assay: lowest phenotypically active concentration; higher = less potent
Summary of the method: (§1)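 Cells from fifteen gene-edited reporter lines (A549, HepG2 and WPMY1) were treated for 24 h at 0.3, 1, 3 or 9 µM and imaged live, four wells per condition. Features were normalised per well to solvent control wells. A condition deviated if ≥3 of 4 wells passed the 95th percentile of control Euclidean distances and was reproducible if its median replicate Pearson correlation beat the 95th percentile of non-replicates; phenotypic activity needed both.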

HepG2-GM130-SQSTM1 [2] = assay: as above
Summary of the method: as §1

WPMY1-GM130-SQSTM1 [3] = assay: as above
Summary of the method: as §1

WPMY1-TP53BP1-CLTA [4] = assay: as above
Summary of the method: as §1

A549-ACTB-RAB5A = assay: phenotypically active (imaging signature differs from DMSO and reproducible) at any of 0.3-9 uM (binary (1 = active, 0 = inactive)); higher = active
Summary of the method: as §1

A549-CANX-COX4 = assay: as above
Summary of the method: as §1

A549-GM130-SQSTM1 [5] = assay: as above
Summary of the method: as §1

A549-TP53BP1-CLTA = assay: as above
Summary of the method: as §1

A549-TUBA1B-RELA = assay: as above
Summary of the method: as §1

HepG2-ACTB-RAB5A = assay: as above
Summary of the method: as §1

HepG2-CANX-COX4 [6] = assay: as above
Summary of the method: as §1

HepG2-GM130-SQSTM1 [7] = assay: as above
Summary of the method: as §1

HepG2-TP53BP1-CLTA = assay: as above
Summary of the method: as §1

HepG2-TUBA1B-RELA = assay: as above
Summary of the method: as §1

WPMY1-ACTB-RAB5A = assay: as above
Summary of the method: as §1

WPMY1-CANX-COX4 = assay: as above
Summary of the method: as §1

WPMY1-GM130-SQSTM1 [8] = assay: as above
Summary of the method: as §1

WPMY1-TP53BP1-CLTA [9] = assay: as above
Summary of the method: as §1

WPMY1-TUBA1B-RELA = assay: as above
Summary of the method: as §1

HepG2-CANX-COX4 [10] = assay: lowest phenotypically active concentration; higher = less potent
Summary of the method: as §1

| SMILES | lowest phenotypically active concentration (A549-GM130-SQSTM1 [1]) [µM] | lowest phenotypically active concentration (HepG2-GM130-SQSTM1 [2]) [µM] | lowest phenotypically active concentration (WPMY1-GM130-SQSTM1 [3]) [µM] | lowest phenotypically active concentration (WPMY1-TP53BP1-CLTA [4]) [µM] | phenotypically active (A549-ACTB-RAB5A) | phenotypically active (A549-CANX-COX4) | phenotypically active (A549-GM130-SQSTM1 [5]) | phenotypically active (A549-TP53BP1-CLTA) | phenotypically active (A549-TUBA1B-RELA) | phenotypically active (HepG2-ACTB-RAB5A) | phenotypically active (HepG2-CANX-COX4 [6]) | phenotypically active (HepG2-GM130-SQSTM1 [7]) | phenotypically active (HepG2-TP53BP1-CLTA) | phenotypically active (HepG2-TUBA1B-RELA) | phenotypically active (WPMY1-ACTB-RAB5A) | phenotypically active (WPMY1-CANX-COX4) | phenotypically active (WPMY1-GM130-SQSTM1 [8]) | phenotypically active (WPMY1-TP53BP1-CLTA [9]) | phenotypically active (WPMY1-TUBA1B-RELA) | lowest phenotypically active concentration (HepG2-CANX-COX4 [10]) [µM] |
| --- | --- | --- | --- | --- | --- | --- | --- | --- | --- | --- | --- | --- | --- | --- | --- | --- | --- | --- | --- | --- |
| CN1C[C@H](C(=O)N[C@]2(C)O[C@@]3(O)[C@@H]4CCCN4C(=O)[C@H](Cc4ccccc4)N3C2=O)C[C@@H]2c3cccc4[nH]cc(c34)C[C@H]21.CN1C[C@H](C(=O)N[C@]2(C)O[C@@]3(O)[C@@H]4CCCN4C(=O)[C@H](Cc4ccccc4)N3C2=O)C[C@@H]2c3cccc4[nH]cc(c34)C[C@H]21 [dihydroergotamine] | 9 | 9 | 9 | 9 | 1 (active) | 0 (inactive) | 1 (active) | 1 (active) | 1 (active) | 1 (active) | 0 (inactive) | 1 (active) | 1 (active) | 1 (active) | 0 (inactive) | 0 (inactive) | 1 (active) | 1 (active) | 0 (inactive) |  |
| Cc1c(C(=O)Nc2cccc(C(F)(F)F)c2)cc(-c2ccccc2)n1CCCN1CCOCC1 | 9 |  |  |  | 1 (active) | 0 (inactive) | 1 (active) | 0 (inactive) | 0 (inactive) | 0 (inactive) | 0 (inactive) | 0 (inactive) | 0 (inactive) | 0 (inactive) | 0 (inactive) | 0 (inactive) | 0 (inactive) | 0 (inactive) | 0 (inactive) |  |
| O=C(Nc1ccncc1)C(=O)c1cn(Cc2ccc(Cl)cc2)c2ccccc12 [Indibulin] | ≤ 0.3 | ≤ 0.3 | ≤ 0.3 | ≤ 0.3 | 1 (active) | 0 (inactive) | 1 (active) | 1 (active) | 1 (active) | 1 (active) | 1 (active) | 1 (active) | 1 (active) | 1 (active) | 1 (active) | 1 (active) | 1 (active) | 1 (active) | 1 (active) | ≤ 0.3 |
| CC[C@]12C=CCN3CC[C@]4(C(=C(C(=O)OC)C1)Nc1ccccc14)[C@@H]32 [Tabersonine dichlorhydrate] | 9 | 9 | 9 | 9 | 1 (active) | 1 (active) | 1 (active) | 0 (inactive) | 1 (active) | 1 (active) | 1 (active) | 1 (active) | 1 (active) | 1 (active) | 1 (active) | 1 (active) | 1 (active) | 1 (active) | 1 (active) | 9 |
| N#CC(C#N)=NNc1cccc(Cl)c1 | 9 | 9 | 9 | 3 | 1 (active) | 1 (active) | 1 (active) | 1 (active) | 1 (active) | 1 (active) | 1 (active) | 1 (active) | 1 (active) | 1 (active) | 1 (active) | 1 (active) | 1 (active) | 1 (active) | 1 (active) | 9 |
| C[C@H](CCC(=O)O)C[C@H](C)C[C@H](C)C(=O)/C=C(\O)[C@H](C)C[C@H](C)C/C=C/[C@@H](C)[C@@H](O)[C@@H](C)[C@@H](O)C[C@@H]1CC[C@@](C)([C@H]2CC[C@@](C)([C@@H](C)O)O2)O1 [Ionomycin free acid] |  |  | 9 | 9 | 0 (inactive) | 1 (active) | 0 (inactive) | 0 (inactive) | 0 (inactive) | 0 (inactive) | 1 (active) | 0 (inactive) | 0 (inactive) | 1 (active) | 1 (active) | 1 (active) | 1 (active) | 1 (active) | 0 (inactive) | 9 |
| COc1ccc2c(c[n+](C)c3c4cc5c(cc4ccc23)OCO5)c1OC [Chelerythrine chloride] |  |  |  | 9 | 1 (active) | 0 (inactive) | 0 (inactive) | 1 (active) | 0 (inactive) | 0 (inactive) | 0 (inactive) | 0 (inactive) | 1 (active) | 0 (inactive) | 0 (inactive) | 0 (inactive) | 0 (inactive) | 1 (active) | 0 (inactive) |  |
| COC(=O)[C@@]1(O)C[C@H]2O[C@]1(C)n1c3ccccc3c3c4c(c5c6ccccc6n2c5c31)C(=O)NC4 | ≤ 0.3 | ≤ 0.3 | ≤ 0.3 | ≤ 0.3 | 1 (active) | 1 (active) | 1 (active) | 1 (active) | 1 (active) | 1 (active) | 1 (active) | 1 (active) | 1 (active) | 1 (active) | 1 (active) | 1 (active) | 1 (active) | 1 (active) | 1 (active) | ≤ 0.3 |
| COc1cc2c(c(OC)c1OC)-c1ccc(O)c(=O)cc1[C@@H](N)CC2 [Trimethylcolchicinic acid] | 9 |  |  |  | 1 (active) | 1 (active) | 1 (active) | 1 (active) | 1 (active) | 0 (inactive) | 1 (active) | 0 (inactive) | 0 (inactive) | 1 (active) | 0 (inactive) | 0 (inactive) | 0 (inactive) | 0 (inactive) | 0 (inactive) | 9 |
| COc1ccc(N(C(=O)Oc2c(C)cccc2C)c2ccnc(Nc3ccc(N4CCN(C)CC4)cc3)n2)c(OC)c1 | 1 | 3 |  | 3 | 1 (active) | 1 (active) | 1 (active) | 1 (active) | 1 (active) | 1 (active) | 1 (active) | 1 (active) | 1 (active) | 1 (active) | 1 (active) | 0 (inactive) | 0 (inactive) | 1 (active) | 0 (inactive) | 1 |
